# From the supplement of paper PMC9801561
# ± gives the standard deviation of the averaged measurements.
# Columns and labels:
# [1] = tested on: Escherichia coli Nissle 1917; test: area under OmniLog respiration curve over 48 h (OmniLog units x h); higher = more growth / nutrient utilisation; extreme values may be limits of the assay; conditions: incubation: 48 h, 37 °C
# [2] = tested on: Escherichia coli Nissle 1917; test: DuctApe activity index of respiration/growth curve (0 no growth to 9 maximum) (index 0-9); higher = more growth / nutrient utilisation, active = 3 or more; extreme values may be limits of the assay; conditions: incubation: 48 h, 37 °C
# [3] = nutrient role: C-Source, carbohydrate
# [4] = nutrient role: sole nitrogen source (pyruvate carbon)
# [5] = nutrient role: sole sulfur source (pyruvate carbon)
# [6] = nutrient role: sole phosphorus source (pyruvate carbon)
# [7] = nutrient role: C-Source, carboxylic acid
# 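Throughout, for DuctApe activity index of respiration/growth curve (0 no growth to 9 maximum): biolog PM4 phosphorus and sulfur plates, tetrazolium violet dye reduction read in the OmniLog every 15 min, kinetic curves scored by DuctApe, each plate run in triplicate.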
structure (smiles),measurement,setting,value
OC[C@@H](O)[C@@H](O[C@H]1O[C@H](CO)[C@@H](O)[C@H](O)[C@H]1O)[C@H](O)[C@@H](O)CO [Maltitol],area under OmniLog respiration curve,[1]; [3],4.72
same,DuctApe activity index,[2]; [3],0 (inactive)
NCCN [Ethylenediamine],area under OmniLog respiration curve,[1]; [4],4.72
same,DuctApe activity index,[2]; [4],0 (inactive)
O=S(=O)(O)CCO [2-Hydroxyethane Sulfonic acid],area under OmniLog respiration curve,[1]; [5],7790 ± 450
same,DuctApe activity index,[2]; [5],8 (active)
Nc1nc2c(ncn2[C@@H]2O[C@H](COP(=O)(O)O)[C@@H](O)[C@H]2O)c(=O)[nH]1 [Guanosine 5`-Monophosphate],area under OmniLog respiration curve,[1]; [6],9210 ± 900
same,DuctApe activity index,[2]; [6],8.67 (active)
O=P(O)(O)O[C@H]1[C@H](OP(=O)(O)O)[C@@H](OP(=O)(O)O)[C@H](OP(=O)(O)O)[C@@H](OP(=O)(O)O)[C@H]1OP(=O)(O)O [Inositol Hexaphosphate],area under OmniLog respiration curve,[1]; [6],8630 ± 520
same,DuctApe activity index,[2]; [6],8.67 (active)
N[C@@H]1C(O)O[C@H](CO)[C@@H](O)[C@@H]1O (stereo partly drawn) [D-Mannosamine],area under OmniLog respiration curve,[1]; [4],1020 ± 700
same,DuctApe activity index,[2]; [4],1.67 (inactive)
N[C@@H](Cc1ccc(O)cc1)C(=O)O [L-Tyrosine],area under OmniLog respiration curve,[1]; [4],1110 ± 450
same,DuctApe activity index,[2]; [4],2.33 (inactive)
CCCCCCCCCC(=O)O [Capric acid],area under OmniLog respiration curve,[1]; [7],14.2 ± 6.8
same,DuctApe activity index,[2]; [7],0 (inactive)
OCc1ccccc1O[C@@H]1O[C@H](CO)[C@@H](O)[C@H](O)[C@H]1O [Salicin],area under OmniLog respiration curve,[1]; [3],4.72
same,DuctApe activity index,[2]; [3],0 (inactive)
N[C@@H](CS(=O)(=O)O)C(=O)O [L-Cysteic acid],area under OmniLog respiration curve,[1]; [5],5920 ± 240
same,DuctApe activity index,[2]; [5],7 (active)
NCCCCN=C(N)N [Agmatine],area under OmniLog respiration curve,[1]; [4],336 ± 570
same,DuctApe activity index,[2]; [4],0 (inactive)
CC(=O)C(=O)O [Pyruvic acid],area under OmniLog respiration curve,[1]; [7],9610 ± 520
same,DuctApe activity index,[2]; [7],9 (active)
O=C(O)c1ccccc1O [2-Hydroxybenzoic acid],area under OmniLog respiration curve,[1]; [7],4.72
same,DuctApe activity index,[2]; [7],0 (inactive)
CSC[C@H](N)C(=O)O [S-Methyl-L-Cysteine],area under OmniLog respiration curve,[1]; [5],17.8 ± 23
same,DuctApe activity index,[2]; [5],0.333 (inactive)
O=C(O)CC(CC(=O)O)C(=O)O [Tricarballylic acid],area under OmniLog respiration curve,[1]; [7],5.51 ± 1.4
same,DuctApe activity index,[2]; [7],0 (inactive)
C/C(=C/C(=O)O)C(=O)O [Citraconic acid],area under OmniLog respiration curve,[1]; [7],4.72
same,DuctApe activity index,[2]; [7],0 (inactive)
O=S(=O)(O)O [Sulfate],area under OmniLog respiration curve,[1]; [5],6810 ± 400
same,DuctApe activity index,[2]; [5],7.33 (active)
O=C(O)[C@H](O)[C@@H](O)[C@H](O)[C@H](O)CO[C@H]1O[C@H](CO)[C@H](O)[C@H](O)[C@H]1O [Melibionic acid],area under OmniLog respiration curve,[1]; [3],6790 ± 140
same,DuctApe activity index,[2]; [3],7 (active)
O=C(O)C[C@@H](O)C(=O)O [D-Malic acid],area under OmniLog respiration curve,[1]; [7],3920 ± 860
same,DuctApe activity index,[2]; [7],5.33 (active)
C=C(OP(=O)(O)O)C(=O)O [Phosphoenol Pyruvate],area under OmniLog respiration curve,[1]; [6],9270 ± 480
same,DuctApe activity index,[2]; [6],9 (active)
